Results filed as inconclusive are left out. Active and inactive are the calls of the source. The calls were made as follows: active = hit-call score of the fitted dose curve at least 0.9, where 1 is the maximum; inconclusive = response in the unintended direction; inactive = score below 0.9.
Legend:
[1] = target: sheep Cyclooxygenase-2 (Cox2), PTGS2 (gene 443460) (UniProt P79208); experiment: NVS_ENZ_oCOX2: NovaScreen (NVS) Enzymatic Assay for sheep Cyclooxygenase-2 (Cox2) (AID 2283231)
Procedure, shortened: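 Colorimetric absorbance read-out of COX activity, taken 0.66 hour post-dosing, using native protein from sheep placenta. Single-concentration duplicate screen (25 uM), then singleton concentration-response up to 50 uM for actives.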

[2] = target: rat Catechol-O-Methyl Transferase (COMT), Comt (gene 24267) (UniProt P22734); experiment: NVS_ENZ_rCOMT: NovaScreen (NVS) Enzymatic Assay for rat Catechol-O-Methyl Transferase (COMT) (AID 2283235)
rat Catechol-O-Methyl Transferase (COMT), Comt (gene 24267), sequence (P22734 whole entry, looked up): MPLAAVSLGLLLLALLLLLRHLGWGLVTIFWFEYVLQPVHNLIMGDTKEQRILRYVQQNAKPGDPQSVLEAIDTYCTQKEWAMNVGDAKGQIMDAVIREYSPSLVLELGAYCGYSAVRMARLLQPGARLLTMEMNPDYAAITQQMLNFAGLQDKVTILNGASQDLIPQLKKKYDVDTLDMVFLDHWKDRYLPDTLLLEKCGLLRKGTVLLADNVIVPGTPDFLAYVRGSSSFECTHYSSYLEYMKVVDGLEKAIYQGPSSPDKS
Procedure, shortened: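 Cell-free enzyme activity with protein extracted from rat dorsal striatum, measured by HPLC with absorbance detection. Compounds screened at 25 uM in duplicate; actives then run in concentration-response up to 50 uM, loss of signal versus DMSO.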

[3] = target: sheep Cyclooxygenase-1 (Cox1), PTGS1 (gene 443551) (UniProt P05979); experiment: NVS_ENZ_oCOX1: NovaScreen (NVS) Enzymatic Assay for sheep Cyclooxygenase-1 (Cox1) (AID 2283239);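 also: actives reduce cyclooxygenase activity so potencies are for inhibitors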
sheep Cyclooxygenase-1 (Cox1), PTGS1 (gene 443551), sequence (P05979 whole entry, looked up): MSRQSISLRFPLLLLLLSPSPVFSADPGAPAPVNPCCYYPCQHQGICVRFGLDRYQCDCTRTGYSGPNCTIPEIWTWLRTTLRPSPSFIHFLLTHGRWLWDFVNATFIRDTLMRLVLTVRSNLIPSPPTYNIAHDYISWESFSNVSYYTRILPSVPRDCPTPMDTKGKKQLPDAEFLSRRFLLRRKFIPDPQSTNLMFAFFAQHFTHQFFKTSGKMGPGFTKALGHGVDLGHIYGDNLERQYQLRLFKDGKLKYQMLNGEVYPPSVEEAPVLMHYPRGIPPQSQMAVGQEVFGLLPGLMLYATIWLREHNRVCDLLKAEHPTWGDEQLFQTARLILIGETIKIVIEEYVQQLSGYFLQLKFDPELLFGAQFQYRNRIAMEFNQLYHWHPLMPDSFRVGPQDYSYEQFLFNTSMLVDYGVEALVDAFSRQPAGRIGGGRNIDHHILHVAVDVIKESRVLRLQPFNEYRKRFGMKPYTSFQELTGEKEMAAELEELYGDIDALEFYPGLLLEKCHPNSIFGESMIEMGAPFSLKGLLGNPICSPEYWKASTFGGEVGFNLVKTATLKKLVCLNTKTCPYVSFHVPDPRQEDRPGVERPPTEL
Procedure, shortened: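 COX1 from ovine seminal vesicles, activity read colorimetrically about 0.66 h after dosing. Primary screen in duplicate at 25 uM; actives retested in concentration series; loss of signal fitted versus DMSO.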

[4] = test system: guinea pig Leukotriene B4 Receptor (LTB4), gene 100379538; experiment: NVS_GPCR_gLTB4: NovaScreen (NVS) G Protein-Coupled Receptor Assay for guinea pig Leukotriene B4 Receptor (LTB4) (AID 2283247)
Description: NVS_GPCR_gLTB4 is a biochemical, single-readout assay that uses extracted gene-proteins from Guinea pig spleen membranes in a tissue-based cell-free assay. Measurements were taken 2 hours after chemical dosing in a 48-well plate.NVS_GPCR_gLTB4 is one of one assay component(s) measured or calculated from the NVS_GPCR_gLTB4 assay. It is designed to make measurements of radioligand binding, a form of binding reporter, as detected with scintillation counting signals by Filter-based radiodetection technology.Data from the assay component NVS_GPCR_gLTB4 was analyzed into 1 assay endpoint. This assay endpoint, NVS_GPCR_gLTB4, was analyzed in the positive analysis fitting direction relative to DMSO as the negative control and baseline of activity. Using a type of binding reporter, loss-of-signal activity can be used to understand changes in the binding as they relate to the gene Ltb4r. Furthermore, this assay endpoint can be referred to as a primary readout, because the performed assay has only produced 1 assay endpoint. To generalize the intended target to other relatable targets, this assay endpoint is annotated to the gpcr intended target family, where the subfamily is rhodopsin-like receptor.
(§1) Binding assays used specific radioligands (tritiated, iodinated) with non-radioactive competitive displacement ligands in agonist or antagonist protocols (as indicated) and various reference compounds and inhibitors to titrate specific binding to receptors and transporters. Most enzyme assays (CYPs, kinases, phosphatases, proteases, HDACs) used recombinant protein and specific substrates (fluorescence mostly, some colorimetric and radioactive) and inhibitors, followed by a biochemical separation of substrate and product. All assays for the biochemical HTS were initially run in duplicate at a single concentration (10 uM for CYP450 assays and 25 uM for all others). Assay-chemical combinations meeting a pre-defined threshold (e.g., 30% inhibition and other criteria defined below) were then run in singleton concentration-response format with maximum concentration of 20 uM for CYPs and 50 uM for all others. Each assay was run with positive and negative controls, and concurrent controls on every plate. The follow-up (secondary) screen tested active chemical-pairs in concentration series, as well as a few additional assays not tested in the primary screen, some selected negative inactives, and several cases re-run in the concentration series for confirmatory purposes.

[5] = NVS_GPCR_bNPY_NonSelective: NovaScreen (NVS) G Protein-Coupled Receptor Assay for bovine Neuropeptide Y (NPY) Receptor, Non-selective Binding (AID 2283245)
Procedure, shortened: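 Bovine hippocampal membranes incubated 1 hour with radioligand and test chemical. Bound ligand measured by filter-based scintillation counting. Single-concentration screen at 25 uM in duplicate, then concentration-response up to 50 uM.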

[6] = target: rat Constitutive Nitric Oxide Synthase (CNOS), Nos1 (gene 24598) (UniProt P29476); experiment: NVS_ENZ_rCNOS: NovaScreen (NVS) Enzymatic Assay for rat Constitutive Nitric Oxide Synthase (CNOS) (AID 2283236)
rat Constitutive Nitric Oxide Synthase (CNOS), Nos1 (gene 24598), sequence (P29476 whole entry, looked up): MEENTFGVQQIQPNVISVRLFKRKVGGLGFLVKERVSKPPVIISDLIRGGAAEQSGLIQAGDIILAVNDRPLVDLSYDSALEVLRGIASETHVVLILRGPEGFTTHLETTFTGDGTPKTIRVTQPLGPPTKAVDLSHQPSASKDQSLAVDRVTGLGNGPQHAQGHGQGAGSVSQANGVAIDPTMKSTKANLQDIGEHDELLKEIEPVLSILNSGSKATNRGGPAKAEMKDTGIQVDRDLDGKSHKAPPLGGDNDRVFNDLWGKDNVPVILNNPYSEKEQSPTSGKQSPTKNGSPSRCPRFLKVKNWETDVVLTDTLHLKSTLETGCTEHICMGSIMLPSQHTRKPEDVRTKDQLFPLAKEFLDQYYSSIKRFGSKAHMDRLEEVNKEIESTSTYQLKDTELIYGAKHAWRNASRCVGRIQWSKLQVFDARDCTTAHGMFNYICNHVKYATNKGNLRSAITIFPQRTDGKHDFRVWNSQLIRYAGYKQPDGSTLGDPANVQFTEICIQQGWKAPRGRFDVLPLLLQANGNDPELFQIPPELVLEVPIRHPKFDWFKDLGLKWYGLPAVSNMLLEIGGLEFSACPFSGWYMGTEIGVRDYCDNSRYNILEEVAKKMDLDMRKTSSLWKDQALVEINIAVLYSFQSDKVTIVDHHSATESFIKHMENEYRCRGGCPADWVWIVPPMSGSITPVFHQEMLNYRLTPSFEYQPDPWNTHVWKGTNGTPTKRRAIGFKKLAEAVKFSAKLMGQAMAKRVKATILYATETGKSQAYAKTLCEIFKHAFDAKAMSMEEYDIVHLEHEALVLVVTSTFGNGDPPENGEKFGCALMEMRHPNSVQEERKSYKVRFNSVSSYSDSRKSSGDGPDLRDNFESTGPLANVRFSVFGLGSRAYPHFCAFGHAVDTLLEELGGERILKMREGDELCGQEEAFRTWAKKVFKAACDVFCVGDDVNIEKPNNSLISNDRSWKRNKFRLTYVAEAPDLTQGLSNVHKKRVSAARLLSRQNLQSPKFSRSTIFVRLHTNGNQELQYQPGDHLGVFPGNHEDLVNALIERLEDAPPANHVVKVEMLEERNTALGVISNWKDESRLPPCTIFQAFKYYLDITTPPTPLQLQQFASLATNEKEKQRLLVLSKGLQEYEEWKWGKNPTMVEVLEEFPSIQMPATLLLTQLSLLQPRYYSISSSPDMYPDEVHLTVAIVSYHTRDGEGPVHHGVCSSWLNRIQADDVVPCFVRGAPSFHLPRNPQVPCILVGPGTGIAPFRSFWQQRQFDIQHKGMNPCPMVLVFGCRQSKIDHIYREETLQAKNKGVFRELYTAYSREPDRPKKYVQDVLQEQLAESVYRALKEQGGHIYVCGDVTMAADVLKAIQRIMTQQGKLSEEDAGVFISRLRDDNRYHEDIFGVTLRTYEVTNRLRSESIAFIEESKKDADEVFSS
Description: NVS_ENZ_rCNOS is a biochemical, single-readout assay that uses extracted gene-proteins from Rat brain membranes in a tissue-based cell-free assay. Measurements were taken 1 hour after chemical dosing in a 96-well plate.NVS_ENZ_rCNOS is one of one assay component(s) measured or calculated from the NVS_ENZ_rCNOS assay. It is designed to make measurements of enzyme activity, a form of enzyme reporter, as detected with scintillation counting signals by Filter-based radiodetection technology.Data from the assay component NVS_ENZ_rCNOS was analyzed into 1 assay endpoint. This assay endpoint, NVS_ENZ_rCNOS, was analyzed in the positive analysis fitting direction relative to DMSO as the negative control and baseline of activity. Using a type of enzyme reporter, loss-of-signal activity can be used to understand changes in the enzymatic activity as they relate to the gene Nos1. Furthermore, this assay endpoint can be referred to as a primary readout, because this assay has produced multiple assay endpoints where this one serves a enzymatic activity function. To generalize the intended target to other relatable targets, this assay endpoint is annotated to the oxidoreductase intended target family, where the subfamily is nitric oxide synthase.
as §1

[7] = target: Adenosine receptor A1 (Bos taurus) (UniProt P28190); experiment: NVS_GPCR_bAdoR_NonSelective: NovaScreen (NVS) G Protein-Coupled Receptor Assay for bovine Adenosine Receptor (AdoR), Non-selective Binding (AID 2283244)
Adenosine receptor A1 (Bos taurus), sequence (P28190 whole entry, looked up): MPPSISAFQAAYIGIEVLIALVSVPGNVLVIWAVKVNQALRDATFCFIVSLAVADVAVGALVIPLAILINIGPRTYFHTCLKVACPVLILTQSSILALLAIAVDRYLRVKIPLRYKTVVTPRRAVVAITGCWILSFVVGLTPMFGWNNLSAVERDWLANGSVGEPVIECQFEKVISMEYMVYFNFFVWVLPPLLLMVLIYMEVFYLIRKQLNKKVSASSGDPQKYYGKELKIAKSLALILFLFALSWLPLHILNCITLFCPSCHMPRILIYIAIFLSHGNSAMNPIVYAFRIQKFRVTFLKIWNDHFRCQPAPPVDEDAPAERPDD
Procedure, shortened: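 Bovine striatal membranes, radioligand displacement binding, 1 h after dosing, filter-based scintillation counting. Screened in duplicate at 25 uM, then concentration-response up to 50 uM; loss of specific binding relative to DMSO.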

[8] = test system: bovine Histamine 1 Receptor (H1), gene 281231; experiment: NVS_GPCR_bH1: NovaScreen (NVS) G Protein-Coupled Receptor Assay for bovine Histamine 1 Receptor (H1) (AID 2283246)
Procedure, shortened: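 Radioligand displacement on bovine cerebellar membranes, 1 h after dosing, filter-based scintillation read-out; loss of signal vs DMSO. Duplicate single-concentration screen at 25 uM, then concentration-response up to 50 uM for hits.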

[9] = test system: bovine Angiotensin II Receptor Type 2 (AT2), gene 407157; experiment: NVS_GPCR_bAT2: NovaScreen (NVS) G Protein-Coupled Receptor Assay for bovine Angiotensin II Receptor Type 2 (AT2) (AID 2283240)
Procedure, shortened: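 Radioligand displacement on bovine cerebellar membranes, 1 hour incubation, filter-based scintillation counting; loss of signal vs DMSO. Duplicate single-point screen at 25 uM, then concentration-response to 50 uM maximum.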

[10] = target: bovine Dopamine Receptor (DR), Non-selective Binding, DRD1 (gene 281125) (UniProt Q95136); experiment: NVS_GPCR_bDR_NonSelective: NovaScreen (NVS) G Protein-Coupled Receptor Assay for bovine Dopamine Receptor (DR), Non-selective Binding (AID 2283241)
bovine Dopamine Receptor (DR), Non-selective Binding, DRD1 (gene 281125), sequence (Q95136 whole entry, looked up): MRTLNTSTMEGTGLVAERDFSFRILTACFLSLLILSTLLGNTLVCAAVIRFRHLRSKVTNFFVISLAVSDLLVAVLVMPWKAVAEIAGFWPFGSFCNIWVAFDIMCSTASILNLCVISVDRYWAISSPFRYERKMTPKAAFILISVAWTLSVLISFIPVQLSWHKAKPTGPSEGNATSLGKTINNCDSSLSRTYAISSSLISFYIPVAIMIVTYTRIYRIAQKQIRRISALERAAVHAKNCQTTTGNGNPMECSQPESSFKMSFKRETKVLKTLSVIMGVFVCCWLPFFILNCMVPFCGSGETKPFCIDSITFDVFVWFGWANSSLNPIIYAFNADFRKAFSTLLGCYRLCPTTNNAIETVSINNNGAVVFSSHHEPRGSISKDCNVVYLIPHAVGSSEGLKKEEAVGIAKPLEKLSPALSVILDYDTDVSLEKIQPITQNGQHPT
Procedure, shortened: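 Bovine striatal membranes; radioligand displacement read by filtration and scintillation counting 1 h after dosing, loss of signal vs DMSO. Screened in duplicate at 25 uM, then concentration-response for hits.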

sheep Cyclooxygenase-2 (Cox2), PTGS2 (gene 443460), sequence (P79208 whole entry, looked up): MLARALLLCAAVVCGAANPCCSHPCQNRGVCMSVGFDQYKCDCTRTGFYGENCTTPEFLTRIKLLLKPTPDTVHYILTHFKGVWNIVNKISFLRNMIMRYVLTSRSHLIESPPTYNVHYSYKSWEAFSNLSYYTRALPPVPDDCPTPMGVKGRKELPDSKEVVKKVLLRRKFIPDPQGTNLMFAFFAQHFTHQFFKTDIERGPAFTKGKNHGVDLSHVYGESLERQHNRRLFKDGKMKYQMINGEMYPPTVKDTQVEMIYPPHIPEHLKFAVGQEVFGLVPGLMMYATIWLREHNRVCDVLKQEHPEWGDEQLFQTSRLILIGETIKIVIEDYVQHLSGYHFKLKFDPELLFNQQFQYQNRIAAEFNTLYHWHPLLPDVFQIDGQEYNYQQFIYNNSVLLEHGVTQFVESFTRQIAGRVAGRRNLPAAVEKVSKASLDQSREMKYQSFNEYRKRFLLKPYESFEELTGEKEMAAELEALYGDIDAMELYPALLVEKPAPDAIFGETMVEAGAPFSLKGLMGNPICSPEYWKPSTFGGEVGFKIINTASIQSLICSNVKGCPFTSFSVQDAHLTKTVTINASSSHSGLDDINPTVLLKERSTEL

Structure (SMILES): CC1=C(/C=C/C(C)=C/C=C/C(C)=C/CO)C(C)(C)CCC1
- AC50 [1]: 15.5 µM (active)
- outcome [2]: inactive
- AC50 [3]: 17.9 µM (active)

Structure (SMILES): Cc1oc(-c2ccccc2)nc1CCOc1cccc2c1ccn2CCC(=O)O
- AC50 [4]: 4.96 µM (active)

Structure (SMILES): CCCCCCCCCCCC(=O)OC
- outcome [5]: inactive

Structure (SMILES): Nc1ccc2c(c1)C(=O)c1ccccc1C2=O
- outcome [6]: inactive
- AC50 [7]: 25 µM (active)
- outcome [8]: inactive

Structure (SMILES): CCCCN(CCCC)CCCC
- outcome [1]: inactive

Structure (SMILES): COc1cc(C=O)ccc1O
- outcome [6]: inactive

Structure (SMILES): CCCCCCOCCO
- outcome [5]: inactive

Structure (SMILES): CNC(=O)[C@H]1O[C@@H](n2cnc3c(NCc4cc(Cl)ccc4OCc4cc(C)no4)ncnc32)[C@H](O)[C@@H]1N
- AC50 [4]: 25 µM (active)

Structure (SMILES): Cc1cc(=O)[nH]c(=S)[nH]1
- AC50 [6]: 6.64 µM (active)

Structure (SMILES): COc1cc(-c2nc(NC(=O)c3cc4cc(C)cc(C)c4n3CC(=O)O)sc2CCC2CCCCC2)c(OC)cc1Cl
- AC50 [3]: 4 µM (active)
- AC50 [9]: 29.4 µM (active)

Structure (SMILES): O=[N+]([O-])C(CO)(CO)CO
- outcome [3]: inactive

Structure (SMILES): CCCCCCC(=O)OCC
- outcome [3]: inactive

Structure (SMILES): COCCOC[C@H](CC1(C(=O)NC2CCC(C(=O)O)CC2)CCCC1)C(=O)Oc1ccc2c(c1)CCC2 (some centres not stated)
- outcome [4]: inactive

Structure (SMILES): CC=Cc1ccc(O)c(OC)c1
- outcome [3]: inactive

Structure (SMILES): CC(=O)OC/C=C(\C)CCC=C(C)C
- AC50 [1]: 9.67 µM (active)
- AC50 [3]: 8.78 µM (active)

Structure (SMILES): Cc1ccc(Cl)cc1
- outcome [3]: inactive

Structure (SMILES): CCc1c(C(=O)NN2CCCCC2)nn(-c2ccc(Cl)cc2Cl)c1-c1ccc(Br)cc1
- outcome [7]: inactive

Structure (SMILES): CCCCC(CC)COC(=O)CC(C(=O)OCC(CC)CCCC)S(=O)(=O)O (configuration not stated)
- outcome [6]: inactive
- AC50 [3]: 6.53 µM (active)
- AC50 [9]: 19.1 µM (active)
- AC50 [4]: 6.15 µM (active)

Structure (SMILES): NC(=O)Cn1c(=O)cc(CCN2CCN(c3nccc4sccc34)CC2)c2ccc(F)cc21
- AC50 [10]: 1.26 µM (active)
- AC50 [8]: 0.777 µM (active)

Structure (SMILES): COc1ccc(C)cc1N
- AC50 [6]: 7.8 µM (active)
- AC50 [3]: 10.7 µM (active)

Structure (SMILES): CCOC(=O)C(C)(C)Oc1ccc(Cl)cc1
- AC50 [1]: 8.26 µM (active)
- outcome [3]: inactive

Structure (SMILES): Cc1ccc(C(C)C)c(O)c1
- outcome [8]: inactive

Structure (SMILES): Nc1nc(N)c2nc(CNc3ccc(C(=O)N[C@@H](CCC(=O)O)C(=O)O)cc3)cnc2n1
- AC50 [3]: 1.66 µM (active)

Structure (SMILES): C1CCC(SSC2CCCCC2)CC1
- outcome [10]: inactive

Structure (SMILES): FC(F)(F)C(F)(F)C(F)(F)C(F)(F)C(F)(F)C(F)(F)CCI
- outcome [6]: inactive

Structure (SMILES): CC(=O)Oc1ccccc1C(=O)O
- outcome [1]: inactive
- outcome [3]: inactive

Structure (SMILES): Nc1ccccc1N
- AC50 [1]: 14.9 µM (active)
- outcome [3]: inactive
- AC50 [7]: 9.16 µM (active)

Structure (SMILES): C=CCc1ccc(O)c(OC)c1
- AC50 [1]: 15.7 µM (active)
- outcome [4]: inactive

Structure (SMILES): Oc1ccc2ccccc2c1N=Nc1ccccc1
- AC50 [7]: 25 µM (active)

Structure (SMILES): Cc1ccc(C)c(O)c1C
- AC50 [1]: 3.04 µM (active)

Structure (SMILES): CCOc1ccc2c(c1)C(C)=CC(C)(C)N2
- outcome [6]: inactive

Structure (SMILES): Cc1ccc(N(C)C)cc1
- outcome [7]: inactive

Structure (SMILES): C[C@]12C=CC(=O)C=C1CC[C@@H]1[C@@H]2C(=O)C[C@@]2(C)[C@H]1CC[C@]2(O)C(=O)CO
- outcome [8]: inactive

Structure (SMILES): COc1cc(S(=O)(=O)O)c(C)cc1N=Nc1c(O)ccc2cc(S(=O)(=O)O)ccc12
- outcome [6]: inactive
- outcome [7]: inactive
- outcome [4]: inactive

Structure (SMILES): O=c1c(O)c(-c2ccc(O)c(O)c2)oc2cc(O)cc(O)c12
- AC50 [2]: 12.4 µM (active)
- AC50 [7]: 0.89 µM (active)

Structure (SMILES): C=CCOC(=O)c1ccccc1C(=O)OCC=C
- AC50 [1]: 5.13 µM (active)

Structure (SMILES): COc1ccc(S(=O)(=O)N2C(=O)[C@@](c3ccccc3OC)(N3C[C@H](O)C[C@H]3C(=O)N(C)C)c3cc(Cl)ccc32)c(OC)c1
- outcome [5]: inactive

Structure (SMILES): CC(C)c1ccc(C(=O)N=C(N)N)cc1S(C)(=O)=O
- outcome [6]: inactive

Reference: PubChem BioAssay (EPA / NIEHS)
